Compounds with a hit are over-represented: about 1.8% of the library has one in this group of screens.
EP2 antag = EP2 receptor (human) inhibition. inhibition, % at 25 µM. 0.52% of 260,000 active. C6 glioma cells expressing human EP2, cAMP TR-FRET; cells stimulated with saturating PGE2. AID 1422;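 active = percent inhibition above 40 after rounding to a whole number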;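 also: rat C6 glioma host cells with rolipram phosphodiesterase inhibitor present; the protocol text gives 20 µM as final concentration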
Target sequence (P43116 whole entry, looked up): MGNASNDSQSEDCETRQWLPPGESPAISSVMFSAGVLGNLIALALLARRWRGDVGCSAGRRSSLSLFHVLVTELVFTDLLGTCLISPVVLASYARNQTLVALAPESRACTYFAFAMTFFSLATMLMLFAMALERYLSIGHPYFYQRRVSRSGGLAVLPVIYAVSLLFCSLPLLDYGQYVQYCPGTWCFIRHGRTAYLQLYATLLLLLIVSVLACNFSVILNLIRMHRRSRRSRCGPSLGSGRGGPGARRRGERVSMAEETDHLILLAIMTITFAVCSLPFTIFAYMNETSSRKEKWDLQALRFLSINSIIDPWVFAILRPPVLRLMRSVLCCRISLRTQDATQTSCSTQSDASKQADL
PERK inh = blocks human PERK kinase; CHO PERK-DD fusion, SEAP luminescence translation reporter; 0.17% of 220,000 active; inhibition, % at 5.6 µM; Q9NZJ5;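 active = inhibition above the mean inhibition of all tested compounds plus 3 SD, set separately per screening campaign, cut at about 2.9% in these data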;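 also: PERK kinase domain activated by AP20187 dimerizer at 100 nM; 0% = DMSO with dimerizer and 100% = rapamycin at 8.4 µM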
EP2 modulator = modulators of human EP2 prostaglandin E2 receptor | EP2-expressing cells, cAMP HTRF FRET, PGE2 co-stimulation | induction, % at 25 µM | 0.83% of 260,000 active | AID 940;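 active = compounds whose cAMP rise, as percent of the full-agonist control response, exceeds 60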;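 also: rat C6 glioma line stably carrying human EP2 under a CMV promoter; the protocol text gives 20 µM as final concentration; 100% = response of wells given 1 µM PGE2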
eIF4E 4G PPI = blocks eIF4E binding to eIF4G. TR-FRET eIF4E-eIF4GI(517-606) binding, 2 h. 0.37% of 220,000 active. inhibition, % at 21.7 µM. P63073+Q04637;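 active = inhibition above about 30%, limit read from the data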;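 also: 0% = full FRET control wells and 100% = background wells lacking eIF4GI fragment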
Numbers without * were called inactive; · = not tested or not shown; ! = a repeat was not active; [ ] = another dose, or the depositor's remark.

SMILES	EP2 antag	PERK inh	EP2 modulator	eIF4E 4G PPI
Clc1ccc(-c2cc3ccccc3nc2N2CCCC2)cc1	10	1	64*	-2
Cc1cc2c(cc3c(=O)n(CC(=O)NCc4ccccc4F)nc(C)n32)s1	·	·	31	·
CCNc1nc(N)nc(-c2cc(Cl)ccc2O)n1	8	0	-33	4
CCCCOC(=O)CCN1C(=O)/C(=C2\SC(=S)N(CCC(=O)OCCCC)C2=O)SC1=S	5	2	3	-2
Cc1cccc(Nc2nc(N)c([N+](=O)[O-])c(NCc3ccccc3)n2)c1	11	0	76*	4
O=C(c1ccc(Cl)cc1[N+](=O)[O-])N(Cc1ccccc1)Cc1ccccc1	8	0	42	-1
CN(C)c1nc(SCc2ccc(Cl)cc2)nc2c1CCCC2	3	1	62*	-2
CC1=C(C#N)C(=O)N(C2CCS(=O)(=O)C2)C(=O)/C1=C\c1ccco1 (centres undefined)	6	1	13	63*
CCCCCN=C(N)N/N=C/c1c[nH]c2ccc(OC)cc12	136*!	·	15	·
C[C@@]12C[C@H](O)[C@@H]3[C@H](CCC4=CC(=O)CC[C@]43C)[C@H]1CC[C@H]2c1csc(-c2ccccc2)n1	40*	·	36	·
COCCn1c2ccccc2n2c(=O)n(CC(=O)N3CCCCCC3)nc12	6	·	-40	·
CN1CCN(S(=O)(=O)c2ccc(NC(=O)Nc3cccc(Cl)c3)cc2)CC1	43*	0	-24	-7
Nc1ccc2nc(-c3cccc(O)c3)[nH]c2c1	15	·	-46	·
COc1cc(/C=C2/C(=O)NN(c3cccc(C)c3)C2=O)cc([N+](=O)[O-])c1O	2	1	26	22
CCOC(=O)c1nn(-c2ccc(F)cc2)c2nc(-c3ccccc3)c(C#N)c(=O)n12	9	-1	65*	9
CC(/C=N\NC(=O)CN1CCN(S(=O)(=O)c2ccc(C)cc2)CC1)=C\c1ccccc1	4	0	3	33*[fluorescence artefact?]
CCN(CC)CCNC(=O)CCCCn1c(=S)[nH]c2c([nH]c3ccc(OC)cc32)c1=O	9	1	-6	47*
Cc1sc2ncnc(SCC(=O)Nc3ccccc3-c3ccccc3)c2c1C	5	·	84*	·
O=c1c(C=Nc2cccc(C(F)(F)F)c2)c[nH]n1-c1cccc(Cl)n1	10	4.3*	-42	-26
Cn1cc(NS(=O)(=O)c2ccc3c(c2)NC(=O)CO3)cn1	8	·	-9	·
O=C(O)CNC(=O)[C@H]1NC(C(F)(F)F)(C(F)(F)F)OC1(C(F)(F)F)C(F)(F)F	42*	·	25	·
COc1ccc(/C=C/C(=O)N[C@@H](C)C(=O)O)cc1	11	3.4*	31	6
O=S1(=O)CC2NC(=S)N(c3cccc(Br)c3)C2C1 (centres undefined)	6	1	70*	2
CCN1/C(=C2/SC(=S)N(c3ccccc3)C2=O)Sc2ccc(OC)cc21	14	·	-1	·
CCc1nc(Cl)c(C#N)c2c1CSC(C)(C)C2	6	0	51	8
SMILES	EP2 antag	PERK inh	EP2 modulator	eIF4E 4G PPI
COc1cccc(NC(=O)c2sc(NC(=O)C3CC3)nc2C)c1	12	·	-61	·
COC1OC(CO)C(O)C(O)C1O (centres undefined)	10	1	13	-1
CC(=O)Nc1ccc(NC(=O)Nc2cc(C)cc(C)c2)cc1	9	3.6*	-16	-8
COc1nc(C)nc(C)c1Oc1ccc(Cl)cc1Cl	2	0	65*	3
FC(F)(F)c1nc2nc(Cl)c(Cl)nc2n1CCCN1CCOCC1	46*	·	7	·
N/C(=N\N=C\c1ccc([N+](=O)[O-])cc1)c1nonc1N	4	3.4*	-42	-10
Fc1ccc(N=c2ssnc2Cl)c(F)c1	5	1	-97	51*
CCCCn1c(CN2CCN(c3cccc(Cl)c3)CC2)nc2c1c(=O)[nH]c(=O)n2C	17	0	42	5
CC(C)(C)n1nnnc1C(c1cccs1)N(Cc1cccnc1)Cc1ccco1 (centres undefined)	3	-1	24	3
c1cc(-c2sc(-c3ccncc3)c(-c3ccncc3)c2-c2ccncc2)ccn1	41*!	1	-12	-5
Cc1c(CN(C)CCN2CCCCC2)cnn1Cc1ccccc1	7	·	8	·
COCCSc1nnc(-c2ccccc2)n1C	6	·	-10	·
O=C(c1cccc(Cl)c1)N1N=C(C(F)(F)F)CC1(O)C1CCCCC1 (centres undefined)	11	·	85*	·
Cc1cccc(/C=N/n2c(C)nnc2C)c1	9	3.1*	5	3
CCCCCn1c(=O)[nH]c2cc(C(=O)N3CCN(Cc4ccc5c(c4)OCO5)CC3)ccc2c1=O	34	-1	-3	44*
CC(C)NCC(O)c1ccc(NS(C)(=O)=O)cc1 (centres undefined)	14	1	15	-2
CCOc1ccc(-c2nc(=S)[nH][nH]2)cc1	11	3	-29	52*
COc1cc(/C=C2\SC(=S)N(NS(=O)(=O)c3ccc(C)cc3)C2=O)ccc1O	41*	1	-51	-1
COc1ccc(OCC(=O)NC(=S)Nc2ccc(S(=O)(=O)Nc3cc(OC)nc(OC)n3)cc2)cc1	64*	1	-65	14
CCOc1ccc(Nc2c(C)c(C)nc3ncnn23)cc1	21	·	2	·
COc1cc2oc(=O)c(Br)c(C)c2c(OC)c1OC	44*	0	44	-32
CN(C)CC/C=C1\c2ccccc2Sc2ccc(Cl)cc21	28	-1	-13	0
Cc1cc(C)cc(NC(=O)Nc2ccc3c(c2)N(C)C(=O)CS3)c1	43*	-1	-70	-6
CN(/N=C/c1cccnc1)C1=NS(=O)(=O)c2ccccc21	5	0	0	1
COc1cc(S(=O)(=O)N2CCN(c3cccc(C)c3C)CC2)ccc1-n1cnnn1	15	·	-77	·
SMILES	EP2 antag	PERK inh	EP2 modulator	eIF4E 4G PPI
COc1ccc([C@@H](Nc2ncccn2)c2cc3c(cc2O)OCO3)cc1	53*	·	12	·
Cc1ccc(S(=O)(=O)N2CCC(C(=O)O)(c3ccccc3)CC2)cc1	43*	·	19	·
CC(NC(=O)C1C=CCN1S(C)(=O)=O)c1ccc2c(c1)CCC2 (centres undefined)	11	·	-18	·
c1ccc2[nH]c(SN3CCOCC3)nc2c1	3	1	16	44*[fluorescence artefact?]
COc1ccc(-c2c(C)nn3c(NCCCO)c4c(nc23)CCCC4)cc1	·	·	-76	·
COC(=O)C1C(=O)C2=C(CC1C)Nc1ccccc1NC2c1ccc(Cl)cc1 (centres undefined)	9	·	1	·
Cc1ccc2cc3c(N)c(-c4nnc(-c5ccccc5)o4)sc3nc2c1	14	·	-16	·
CN1CCOCCOCCN(C)C(=O)N2CCOCCOCCN(CCOCC2)C1=O	7	3.6*	17	·
CN(C)CCCN1C(=O)c2cccc3c([N+](=O)[O-])ccc(c23)C1=O	80*	-1	-66	7
O=S1(=O)C[C@@H]2N=C(N/N=C/c3ccccc3)S[C@@H]2C1	11	1	15	-3

Source: PubChem BioAssay (several laboratories)
